Data from PubChem BioAssay (NCI).
The panel holds about 83,000 compounds, 20% with a hit somewhere; the sample as a whole holds those more often.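 Results are percent growth after 48 hours of single-concentration exposure. 100 means growth as in untreated cells, lower positive values show inhibition; negative values down to -100 show cell death.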 A number with no mark means an inactive call. Active and inactive are the calls of the source. The calls were made as follows: active = growth percent below 10; inactive = the rest.

Columns and labels:
Experiment in all cases: NCI-60 one-dose screen, 48 h (100 = growth as untreated, 0 = no growth, -100 = all killed)
Settings in all cases: 10 µM
DU-145 prostate = test system: DU-145 prostate
K-562 leukemia = test system: K-562 leukemia
MALME-3M melanoma = test system: MALME-3M melanoma
MDA-MB-231 breast = test system: MDA-MB-231 breast
RXF 393 renal = test system: RXF 393 renal
SF-268 CNS = test system: SF-268 CNS
SF-295 CNS = test system: SF-295 CNS
SF-539 CNS = test system: SF-539 CNS
UACC-257 melanoma = test system: UACC-257 melanoma
M14 melanoma = test system: M14 melanoma

Compound	growth (DU-145 prostate)	growth (K-562 leukemia)	growth (MALME-3M melanoma)	growth (MDA-MB-231 breast)	growth (RXF 393 renal)	growth (SF-268 CNS)	growth (SF-295 CNS)	growth (SF-539 CNS)	growth (UACC-257 melanoma)	growth (M14 melanoma)
CCOc1ccc2c(c1)CC[C@@H]1[C@@H]2CC[C@]2(C)[C@@H](O)[C@@H](O)C[C@@H]12	108%	91.8%	91.4%	109%	95.9%	103%	100%	103%	95.4%	108%
C[N+]1=C(/C=C/c2ccc(I)cc2)C(C)(C)c2ccccc21	104%	109%	86%	67.1%	70.7%	89.9%	100%	98.7%	104%	91%
Cc1cc(O)c(C2=NN(c3ccc(S(N)(=O)=O)cc3)C(c3ccc(N(C)C)cc3)C2)c(C)c1Cl (stereo not given)	75.2%	25%	157%	103%	93.4%	72.1%	6.34% (active)	91.6%	97.6%	89.3%
Cc1cc(C)c(C(=O)OC(C)CNC2CCCCC2)c(C)c1 (stereo not given)	106%	81.2%	108%	102%	105%	99.7%	97.7%	99.2%	97.7%	90.5%
CCCCCCCOc1cccc(/C=C2/C(=O)N=C3SCCCN32)c1	55.7%	37%	81.6%	65.8%	83.7%	85%	75.1%	92.7%	68.4%	71%
COC(=O)[C@]12CC[C@@H](C)[C@H](C)[C@@H]1C1=CC[C@@H]3[C@@]4(C)C/C(=N\O)[C@H](O)[C@@]5(C)COC(=C45)C[C@@]3(C)[C@]1(C)CC2	-94.8% (active)	-58.4% (active)	-71.1% (active)	-59.3% (active)	-73.4% (active)	-78.6% (active)	-88.5% (active)	-75.2% (active)	-90.5% (active)	-82.3% (active)
NC(=O)C1CCCN(Cc2c[nH]c3ccccc23)C1 (stereo not given)	106%	97.3%	99.7%	99.8%	95.2%	96%	92.7%	92.9%	96.5%	99%
COc1ccc(C2C=C(c3ccc(OC)c(OC)c3)N=C3SC=CN32)c(Br)c1 (stereo not given)	82.7%	8.77% (active)	88.7%	78%	98.5%	90.4%	74.9%	87.1%	97.3%	55.9%
COc1cc(OC)cc(-c2ccc(-c3ccc(C(=N)N)cn3)o2)c1	21.6%	-59.9% (active)	-79.9% (active)	-83.2% (active)	-69.9% (active)	-20.3% (active)	-70.5% (active)	-69.1% (active)	-80.6% (active)	-77.9% (active)
CCc1c(C(=O)NCc2c(O)ccc3cccc(O)c23)[nH]c(C)c1C(C)=O	55.1%	16.8%	37.4%	48.3%	58.8%	31.1%	11.8%	56.3%	35%	30.9%
FC(F)(F)c1ccc(-c2nc(-c3nc4cc(Cl)c(Cl)cc4[nH]3)c3ccccn23)cc1	58.6%	79.8%	22.3%	29.6%	31.7%	44.9%	71.2%	32.6%	93.4%	79.6%
Cc1ccc(-n2c(-c3cc4c([nH]c5ccccc54)c(-c4cccc(O)c4)n3)n[nH]c2=S)cc1	-16.6% (active)	9.64% (active)	41.3%	-1.15% (active)	-50.5% (active)	9.02% (active)	-17.2% (active)	-27.3% (active)	2.43% (active)	-40.1% (active)
COc1ccc2oc(=O)cc(C3c4ccc([nH]4)C(c4cc(=O)oc5ccc(OC)cc45)c4ccc([nH]4)C(c4cc(=O)oc5ccc(OC)cc45)c4ccc([nH]4)C(c4cc(=O)oc5ccc(OC)cc45)c4ccc3[nH]4)c2c1 (stereo not given)	-19.3% (active)	-20.5% (active)	2.83% (active)	-16.5% (active)	-77.3% (active)	20.4%	9.08% (active)	-26.9% (active)	33.7%	3.08% (active)
COc1ccccc1S(=O)(=O)Nc1ccc2c(c1)CN(C)C(=O)N2	77.8%	28.6%	32.2%	54.7%	73.3%	72.9%	5.34% (active)	50.1%	33.8%	47.8%
C=CCN1C(=O)/C(=C\c2ccc3c(c2)CCC3)SC1=S	106%	103%	93.7%	98.8%	101%	102%	95.2%	95.5%	110%	101%
O=C(Nc1ccc(OS(=O)(=O)Cc2ccccc2)cc1)C12CC3CC(CC(C3)C1)C2	87.4%	13.1%	91.8%	78.7%	99%	84.6%	60.3%	86.1%	99%	77.4%
CNC(=O)c1cc(Oc2ccc(NC(=O)Nc3ccc(Cl)c(C(C)(C)C)c3)c(F)c2)ccn1	60.8%	19%	0.423% (active)	48.4%	90%	59.1%	24.5%	46.6%	20.7%	22.4%
CCOC(=O)[C@@H]1[C@H](c2ccccc2)[C@H]([N+](=O)[O-])[C@H](c2cn(-c3ccccc3)nc2C)N1Cc1ccccc1	94.4%	61.4%	81%	68.2%	69.9%	68.4%	81.8%	81.7%	64.2%	76.5%
COC(=O)[C@]12CC[C@@H](C)[C@H](C)[C@@H]1C1=CC[C@@H]3[C@@]4(C)CC(=O)[C@H](O)[C@@]5(C)COC(=C45)C[C@@]3(C)[C@]1(C)CC2	-85.7% (active)	-24.9% (active)	-75.7% (active)	-72.5% (active)	-87.6% (active)	-67.2% (active)	-77.8% (active)	-52.1% (active)	-75.1% (active)	-66.3% (active)
CCOC(=O)c1ccc(N(C=O)CCC(=O)CCl)cc1	-25.8% (active)	4.03% (active)	45.1%	-16.5% (active)	-37.7% (active)	6.04% (active)	-16.1% (active)	-31.2% (active)	39%	-5.18% (active)
C=C[C@]1(C)C=C2C(=O)[C@@]3(O)OC(=O)[C@@]4(CCCC(C)(C)[C@H]34)[C@@]2(O)CC1	-99.4% (active)	1.73% (active)	-69.6% (active)	-71.9% (active)	-97.4% (active)	-66.7% (active)	-17.2% (active)	-97.6% (active)	-93% (active)	-89% (active)
COc1ccc(-c2oncc2-c2cc(OC)c3c(c2)OCO3)cc1	34.2%	13.8%	52.4%	54.1%	17.4%	50.2%	12.3%	-16% (active)	45.1%	13.1%
Cc1ccccc1C1=N[C@@H](Cc2ccccc2)C(=O)c2c(nc3ccccn23)N1	113%	113%	109%	104%	105%	104%	96.5%	99.4%	87.3%	102%
CC(CNC(Cc1ccccc1)c1ccccc1)NC(Cc1ccccc1)c1ccccc1 (stereo not given)	21.4%	8.06% (active)	45%	17.4%	43.7%	53.5%	61.2%	52.7%	76.9%	30.4%
CCCCCCCC/C=C/CCCCCCCCC1=NCCN1CCO	84.7%	-11.8% (active)	85.8%	68.3%	56.8%	77.3%	39.6%	75.6%	83.5%	74%
COc1cc(-c2nc3ccc(C)cc3[nH]2)ccc1OCC(=O)N=Nc1c(O)[nH]c2ccccc12	2.84% (active)	-62.9% (active)	-68.8% (active)	-81.2% (active)	-9.89% (active)	-35.6% (active)	-52.8% (active)	-88.5% (active)	13.8%	-72.8% (active)
NC(N)=NS(=O)(=O)c1ccc(Nc2ccc3nnc(-c4ccncc4)n3n2)cc1	111%	95.3%	98.1%	102%	106%	102%	116%	100%	127%	105%
